Results taken from PubChem BioAssay (NCI).
About 83,000 compounds went through this panel and 20% of them were active in at least one assay; those are over-represented in the sample as a whole.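 In brief: 96-well plates, 48 h treatment, single concentration, percent growth endpoint.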 A number with no mark means an inactive call. Calls of active or inactive are those of the source. How the source made its calls: active means growth percent below 10; inactive means the rest.

What was measured:
Test in all cases: NCI-60 one-dose screen, 48 h (100 = growth as untreated, 0 = no growth, -100 = all killed)
NCI-H226 lung = settings: 10 µM
NCI-H322M lung = settings: 10 µM
HOP-62 NSCLC = settings: 10 µM
NCI-H460 lung = settings: 10 µM
A549/ATCC NSCLC = settings: 10 µM
786-0 renal = settings: 10 µM
DU-145 prostate = settings: 10 µM
SF-268 CNS = settings: 10 µM
SF-295 CNS = settings: 10 µM
SF-539 CNS = settings: 10 µM
HCT-15 colon = settings: 10 µM
HT29 colon = settings: 10 µM
SNB-75 CNS = settings: 10 µM
SNB-19 CNS = settings: 10 µM
U251 CNS = settings: 10 µM
PC-3 prostate = settings: 10 µM
EKVX NSCLC = settings: 10 µM
UO-31 renal = settings: 10 µM
ACHN renal = settings: 10 µM
HL-60(TB) leukemia = settings: 10 µM unless noted

Row | Compound | growth (NCI-H226 lung) | growth (NCI-H322M lung) | growth (HOP-62 NSCLC) | growth (NCI-H460 lung) | growth (A549/ATCC NSCLC) | growth (786-0 renal) | growth (DU-145 prostate) | growth (SF-268 CNS) | growth (SF-295 CNS) | growth (SF-539 CNS) | growth (HCT-15 colon) | growth (HT29 colon) | growth (SNB-75 CNS) | growth (SNB-19 CNS) | growth (U251 CNS) | growth (PC-3 prostate) | growth (EKVX NSCLC) | growth (UO-31 renal) | growth (ACHN renal) | growth (HL-60(TB) leukemia)
1 | C/C=C\C(=O)O[C@@H]1CC2O[C@@H]3C=C(C)C(=O)C[C@]3(C)[C@]1(C)[C@]21CO1 | -20.5% (active) | -11% (active) | -32.6% (active) | 0.808% (active) | -5.19% (active) | -20.2% (active) | -15.1% (active) | 0.463% (active) | -18.2% (active) | -31.9% (active) | -5% (active) | -33.4% (active) | -14.8% (active) | -10.5% (active) | -11% (active) | -2.85% (active) | -2.36% (active) | -12.4% (active) | -28.6% (active) | -47.3% (active)
2 | CC(C)(O)/C=C/C(=O)[C@](C)(O)[C@H]1[C@H](O)C[C@@]2(C)[C@H]3CC=C4[C@@H](C[C@H](O)C(=O)C4(C)C)[C@]3(C)C(=O)C[C@]12C | 12.7% | 32.3% | 5.78% (active) | 15.6% | 10.1% | 1.91% (active) | 14% | -3.28% (active) | 7.51% (active) | -31.5% (active) | 7.53% (active) | 3.2% (active) | -39.4% (active) | 8.14% (active) | 0.229% (active) | 11.4% | 18.4% | -52.7% (active) | -1.68% (active) | -3.29% (active)
3 | COc1cc2c(O[C@@H]3OC[C@H](OC(C)=O)[C@H](OC(C)=O)[C@H]3O)c3c(c(-c4ccc5c(c4)OCO5)c2cc1OC)C(=O)OC3 | 2.53% (active) | 61.5% | 36.9% | 10.7% | 12.4% | 20% | 43% | 42.4% | -43% (active) | 25.6% | 1.41% (active) | 9% (active) | 6.09% (active) | 58.7% | 28.5% | 26.5% | 39.5% | 50% | 29% | 26%
4 | CC1=C[C@H]2O[C@@H]3C[C@H]4OC(=O)/C=C\C=C\[C@H]([C@@H](C)O)OCC/C(C)=C/C(=O)OC[C@@]2(CC1)[C@]4(C)[C@]31CO1 | -50.5% (active) | -19% (active) | -42.9% (active) | -7.38% (active) | -25.6% (active) | -43.6% (active) | -17.5% (active) | -1.73% (active) | -37.5% (active) | -39.2% (active) | -18.6% (active) | -27.7% (active) | -50.1% (active) | -6.9% (active) | -17.3% (active) | -23.9% (active) | -25.1% (active) | -29.4% (active) | -16.1% (active) | -44.9% (active)
5 | CC(=O)O[C@@H]1[C@@H]2O[C@H]2[C@@](C)(O)C(=O)[C@@H](C)C/C=C/[C@H]2[C@@H]3O[C@]3(C)[C@@H](C)C3[C@H](Cc4ccccc4)NC(=O)[C@@]312 (some centres undefined) | 65.7% | 92.5% | 5.72% (active) | 28.5% | 25.1% | 24.3% | 50.2% | 26.5% | 65.4% | 51.5% | 54.1% | 36.3% | -12.9% (active) | 55.1% | 43.1% | 72.3% | 39.1% | 24.8% | 40.4% | –
